Sampled rows, rich in hits. Any-hit rate of the full collection: about 2.7%.
FAS-TE inh – blocks the thioesterase domain of human fatty acid synthase. inhibition, % at 15 µM. actives 0.67% (n = 360,000). AID 602261. recombinant FAS-TE, OMFH fluorogenic substrate, fluorescence endpoint. P49327;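 active = compounds whose normalised, plate-corrected inhibition of enzyme fluorescence in the single-dose primary screen is 50% or more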;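 also: 0% = DMSO with enzyme and 100% = substrate without enzyme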
Neddylation inh – inhibitors of human cullin neddylation; P61081+Q13564; calls only at 25 µM; AID 651699; actives 0.58% (n = 360,000); TR-FRET cullin neddylation, biochemical; in the data active = inhibition above about 36%
Target sequence (P61081 whole entry, looked up): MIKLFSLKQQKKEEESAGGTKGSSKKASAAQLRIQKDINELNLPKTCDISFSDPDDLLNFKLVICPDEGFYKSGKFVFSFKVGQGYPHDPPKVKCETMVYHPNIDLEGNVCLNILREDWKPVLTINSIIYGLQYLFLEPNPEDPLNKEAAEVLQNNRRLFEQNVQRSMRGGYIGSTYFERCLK
Target sequence (Q13564 whole entry, looked up): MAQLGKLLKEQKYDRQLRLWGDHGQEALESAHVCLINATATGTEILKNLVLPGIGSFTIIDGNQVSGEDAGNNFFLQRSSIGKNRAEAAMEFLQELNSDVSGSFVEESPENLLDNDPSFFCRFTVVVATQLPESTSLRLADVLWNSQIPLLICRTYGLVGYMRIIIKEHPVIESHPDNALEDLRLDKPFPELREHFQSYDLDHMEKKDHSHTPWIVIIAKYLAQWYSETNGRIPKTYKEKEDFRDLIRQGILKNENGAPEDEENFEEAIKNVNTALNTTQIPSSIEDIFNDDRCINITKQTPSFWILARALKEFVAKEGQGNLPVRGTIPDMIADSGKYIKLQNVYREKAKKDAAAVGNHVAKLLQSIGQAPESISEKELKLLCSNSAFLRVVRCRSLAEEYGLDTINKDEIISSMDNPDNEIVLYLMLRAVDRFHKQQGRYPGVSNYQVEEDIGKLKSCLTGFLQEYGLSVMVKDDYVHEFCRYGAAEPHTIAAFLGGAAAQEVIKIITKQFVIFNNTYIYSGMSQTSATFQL
proKLK7 act – proKLK7 (human) activation, primary screen. P49862. purified proKLK7, EDANS-DABCYL substrate fluorescence; 100% is mature enzyme control, 0% vehicle. activation, % at 7 µM. actives 0.9% (n = 370,000). AID 652039;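 active = activation above the mean of all tested compounds plus 3 SD, computed per campaign excluding outliers beyond control limits, cut at about 13% in these data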
PfGluPho inh – PfG6PD (Plasmodium falciparum) enzyme inhibition. PfGluPho enzyme, NADPH resazurin-diaphorase fluorescence. inhibition, % at 20 µM. actives 0.78% (n = 350,000);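 active = inhibition reaching at least a set limit at 20 µM in the primary screen, cut at about 59% in these data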;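 also: 0% = DMSO wells with substrate and 100% = DMSO wells lacking glucose-6-phosphate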
FAS-TE inh conf – FAS thioesterase (human) inhibition, confirmation | recombinant FAS-TE, OMFH fluorogenic substrate, fluorescence | inhibition, % at 15 µM | shares compounds with FAS-TE inh | actives 45% (n = 2,300);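 active = compounds inhibiting the enzyme by at least 50% at 15 µM in any one of the replicates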;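 also: 0% = enzyme with DMSO only and 100% = wells lacking enzyme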
The depositor's hits bear a star; i = inactive; . = no result shown.

SMILES	FAS-TE inh	Neddylation inh	proKLK7 act	PfGluPho inh	FAS-TE inh conf
C[C@@H]1ON(C)[C@H]2C[C@H]3c4[nH]c5c(-c6ccccc6F)cccc5c4CCN3C[C@@H]12	.	.	3.2	.	.
C[C@@]12C(=O)Nc3cc(Cl)ccc3C(=O)N1[C@H]1c3cc(Br)ccc3OC[C@@H]1[C@@H]2c1ccccc1	80.2*	i	-0.5	-2.2	8.0
C/C(=N\Nc1ccc(C(=O)O)cc1)c1ccc2c(c1)Nc1ccccc1S2	71.3*	i	2.8	11.3	60.7*
COc1ccc(NC(=O)CSc2cccc3cccnc23)c(OC)c1	-9.1	i	0.3	17.0	.
O=C1OCCN1C(=O)[C@H]1[C@H](c2ccc([N+](=O)[O-])cc2)C(c2cccc(Cl)c2)=NN1c1ccc(Br)cc1	86.6*	i	0.6	9.7	6.2
COC(=O)c1cc(C(=O)Nc2nnc(C3CC3)s2)cc([N+](=O)[O-])c1	51.3*	i	0.2	1.4	60.0*
COc1cc(OC)c(N(C)S(=O)(=O)c2cccc(C(=O)OCC(=O)N(C)C3CCCCC3)c2)cc1Cl	65.7*	i	-0.4	11.0	10.8
COc1ccc(-c2nn(-c3ccccc3)cc2/C=C/C(=O)O)cc1[N+](=O)[O-]	52.6*	i	-0.5	36.5	62.2*
O=C(NCc1ccco1)c1ccc(-c2ccc(F)c(F)c2)c2ccoc12	19.5	i	0.4	.	.
Cc1ccc(S(=O)(=O)N2C[C@H]3C(=O)C[C@@H](c4ccccc4)N(S(=O)(=O)c4ccc(C)cc4)[C@H]3C[C@H]2c2cccc(Cl)c2)cc1	26.4	i	-0.1	-6.7	.
CCOC(=O)N1CCN(C(=O)c2ccc3nc4ccc(Cl)cc4c(=O)n3c2)CC1	-1.4	.	-4.1	3.9	.
O=[N+]([O-])c1ccc(NC2CCCC2)cc1	2.9	i	0.1	-7.4	.
C[C@H](CO)N1C[C@H](C)[C@H](CN(C)C(=O)c2cc(-c3ccccc3)on2)OCc2cnnn2CCCC1=O	-7.5	i	-0.1	7.5	.
COc1cc2sc(-c3ccc(S(C)(=O)=O)cc3)c(-c3ccc4c(c3)OCO4)c2cc1OC	80.5*	i	-25.7	-1.7	27.9
Cc1cnc(NC(=O)c2cc3c(s2)CCCC3)s1	1.5	i	-0.5	18.1	.
Cc1c(C)c2ccc(OCC(=O)N(C)C)c(C)c2oc1=O	0.2	.	0.3	-6.2	.
O=C1C=C(c2ccc(Cl)c(C(F)(F)F)c2)C[C@@H](c2ccc(Cl)cc2)C1	54.5*	i	0.3	11.8	33.5
COCCn1c(=NC(=O)c2ccc(S(=O)(=O)N3CCCc4ccccc43)cc2)sc2cc(S(C)(=O)=O)ccc21	83.5*	i	-0.7	-3.1	32.0*
O=C(COC(=O)CCc1c[nH]c2ccccc12)Nc1ccc([N+](=O)[O-])cc1	21.0	i	0.3	0.9	.
Cc1ccc(N2C(=O)[C@@H]3[C@H](C2=O)C2c4ccccc4C=NN2[C@@H]3C(=O)c2ccc(Cl)cc2)cc1 (stereo not given in full)	82.3*	i	0.1	-20.1	-0.3
O=C(COC(=O)c1cc([N+](=O)[O-])ccc1N1CCOCC1)Nc1ccc(Cl)cc1	81.3*	i	-0.6	12.7	49.0*
COc1ccc(-c2c([C@H]3[C@H]4C=CC[C@@H](C)[C@@H]4C(=O)N3Cc3ccccc3)ccc3ccccc23)cc1OC	54.7*	i	-0.9	-8.0	13.6
N#Cc1c(-c2ccco2)cc(-c2ccccc2)[nH]c1=O	-35.3	.	9.5	-4.7	.
CCN(CC)c1ccc2ccc(=O)oc2c1	-3.5	.	11.4	11.2	.
Cc1[nH]c2ccccc2c1CCCO	.	.	1.9	14.7	.
SMILES	FAS-TE inh	Neddylation inh	proKLK7 act	PfGluPho inh	FAS-TE inh conf
CCCCn1c(=NC(C)=O)c(C#N)cc2c(=O)n3cccc(C)c3nc21	50.3*	.	2.6	-12.4	31.6
COc1ccc(-n2c(COc3ccc(C)cc3)nnc2SCC(=O)Nc2ccc(S(=O)(=O)Nc3cc(C)nc(C)n3)cc2)cc1	.	.	0.1	.	.
C[C@H](O)[C@@H]1CN2CCc3ccc(N4CCOCC4)cc3[C@@H]2C[C@@H]1N(C)C(=S)NCCc1ccccc1	.	.	0.1	.	.
N#Cc1ccc(CSc2nc3sc4c(c3c(=O)n2-c2ccc(Br)cc2)CCCC4)cc1	.	.	-0.5	.	.
O=c1cc(O)c2ccc(O)cc2o1	-3.6	i	6.5	-0.1	.
CC(COc1cccc(Cl)c1)CN1CCC(C(O)(c2ccccc2)c2ccccc2)CC1 (stereo not given)	.	.	0.2	.	.
COc1ccc(NC2=Nc3ccccc3N3C2=Nc2c(c(C)nn2-c2ccc(C)cc2)C3c2cccnc2)cc1 (stereo not given)	69.7*	.	-0.3	19.4	8.9
O=S(=O)(c1ccccc1)c1cnc(-c2ccccc2)nc1N1CCCC1	13.0	i	0.2	-10.1	.
COc1ccc(C(=O)N2CCC(Oc3cccnc3)CC2)c(OC)c1	.	.	0.5	.	.
CCCCc1ccc(C2C3=C(CC(C)(C)CC3=O)NC3=C2C(=O)c2ccccc23)cc1 (stereo not given)	63.4*	i	0.0	23.2	11.1
C[C@@]12C(=O)Nc3cc(Cl)ccc3C(=O)N1[C@H]1c3ccccc3OC[C@@H]1[C@@H]2c1ccccc1	86.8*	i	.	-15.4	37.4
O=C(Nc1ccc(Cl)c(Cl)c1)c1ccccc1	22.4	i	0.5	29.4	.
COc1cc(/C=C(\C#N)c2nc3ccccc3s2)cc([N+](=O)[O-])c1O	50.6*	i	0.5	-8.8	46.4*
COCCNc1nc(NCCN2CCNC2=O)c2sccc2n1	-6.7	i	-0.5	.	.
COc1ccc(C=Nn2c(-c3n[nH]c4c3CCC4)n[nH]c2=S)cc1OCc1ccccc1	.	.	-1.3	.	.
CC1CCN(C(=O)c2[nH]cnc2C(=O)Nc2ccc(Cl)cc2)CC1	53.7*	i	0.5	9.3	49.2
CCOC(=O)c1cc(CC)sc1NC(=O)c1cc([N+](=O)[O-])ccc1N1CCOCC1	61.1*	i	0.0	18.4	20.8
COc1ccc(C(=O)Cc2cc3cccc(OC)c3oc2=O)cc1	-16.0	i	1.0	-11.2	.
CCC1CCCCN1S(=O)(=O)c1ccc(NC(=O)c2nc(S(C)(=O)=O)ncc2Cl)cc1 (stereo not given)	59.6*	i	3.5	25.0	65.8*
O=C(CSc1ccccc1F)NCC(c1ccco1)N1CCCCC1 (stereo not given)	-5.1	i	0.2	19.4	.
O=C(C[C@H]1C[C@H](C(=O)N2CCOCC2)[C@@]2(CCC3CCCC3)c3[nH]c4ccc(Cl)cc4c3CCN2C1=O)NCCN1CCOCC1	84.6*	i	0.1	11.2	76.3*
COc1ccc(C2CC(c3ccccc3)=NN2S(=O)(=O)c2ccc(C)cc2)c(OC)c1 (stereo not given)	58.1*	i	-0.7	5.4	12.0

Screening results from PubChem.
